Data as given in PubChem BioAssay (NCATS).
Results filed as inconclusive are left out. Where a call stands in place of a potency, no number is given. Calls of active or inactive are those of the source. Unless noted, the call rests on the fitted dose curve.

Legend:
[1] = qHTS for Inhibitors of the Functional Ribonucleoprotein Complex (vRNP) of Lassa (LASV) Arenavirus: Viability assay - alamar blue signal for LASV Primary Screen (AID 1347083; calls by dose curve; tested in HEK293 reporter line; further: nearly all actives have a fitted effect of over 80% in size); conditions: cell viability, alamar blue fluorescence (LASV minigenome counter-screen); series mostly up to 57.5 µM
[2] = qHTS for Inhibitors of the Functional Ribonucleoprotein Complex (vRNP) of Lymphocytic Choriomeningitis Arenaviruses (LCMV): Viability assay - alamar blue signal for LCMV Primary Screen (AID 1347085; calls by dose curve; tested in HEK293 reporter line; further: nearly all actives have a fitted effect of over 80% in size); conditions: alamar blue viability counter-screen, LCMV vRNP screen cells; series mostly up to 57.5 µM
[3] = target: Nucleoprotein (Lymphocytic choriomeningitis virus (strain Armstrong)) (UniProt P09992); experiment: qHTS for Inhibitors of the Functional Ribonucleoprotein Complex (vRNP) of Lymphocytic Choriomeningitis Arenaviruses (LCMV): LCMV Primary Screen - GLuc reporter signal (AID 1347086); conditions: LCMV minigenome vRNP cell assay, Gaussia luciferase reporter; series mostly up to 57.5 µM; further: nearly all actives have a fitted effect of over 70% in size
Potency means the concentration at half of the fitted maximal effect.

Nucleoprotein (Lymphocytic choriomeningitis virus (strain Armstrong)), sequence (P09992 whole entry, looked up): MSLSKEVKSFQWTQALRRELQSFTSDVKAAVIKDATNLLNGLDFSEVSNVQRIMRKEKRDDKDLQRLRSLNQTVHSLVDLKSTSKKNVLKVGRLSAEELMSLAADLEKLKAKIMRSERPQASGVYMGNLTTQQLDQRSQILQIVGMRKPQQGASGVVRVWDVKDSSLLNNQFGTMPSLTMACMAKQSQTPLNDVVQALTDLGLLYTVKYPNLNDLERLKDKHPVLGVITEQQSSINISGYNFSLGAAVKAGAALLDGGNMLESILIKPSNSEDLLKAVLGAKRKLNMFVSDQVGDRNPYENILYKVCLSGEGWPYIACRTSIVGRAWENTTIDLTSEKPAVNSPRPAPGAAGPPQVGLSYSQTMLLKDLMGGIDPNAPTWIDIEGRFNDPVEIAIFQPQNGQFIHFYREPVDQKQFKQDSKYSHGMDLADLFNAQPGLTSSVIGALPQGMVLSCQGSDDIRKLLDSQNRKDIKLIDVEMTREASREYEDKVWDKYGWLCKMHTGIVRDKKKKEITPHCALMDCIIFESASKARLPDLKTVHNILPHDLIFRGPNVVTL

| SMILES | Potency [1] | Potency [2] | Potency [3] |
| --- | --- | --- | --- |
| C[C@@H](O[C@H]1OCCN(Cc2n[nH]c(=O)[nH]2)[C@@H]1c1ccc(F)cc1)c1cc(C(F)(F)F)cc(C(F)(F)F)c1 | inactive | inactive | inactive |
| O=C(O)c1ccc2cc(-c3ccc(O)c(C45CC6CC(CC(C6)C4)C5)c3)ccc2c1 | inactive | inactive | inactive |
| CCCN1CCC[C@H](c2cccc(O)c2)C1 | inactive | inactive | inactive |
| Brc1ccccc1-c1ccccc1 | inactive | inactive | inactive |
| CCCCc1ccc(C(=O)O)nc1 | inactive | inactive | inactive |
| Cc1nc(N)sc1-c1ccnc(Nc2ccc(N3CCOCC3)cc2)n1 | 7.69 µM (active) | 13.7 µM (active) | inactive |
| O=c1[nH]c(-c2ccc(C(F)(F)F)cc2)nc2c1CSCC2 | inactive | inactive | inactive |
| CC(=O)OCC(=O)[C@@]1(O)[C@H](C)C[C@H]2[C@@H]3C=C(C)C4=Cc5c(cnn5-c5ccccc5)C[C@]4(C)[C@@H]3[C@@H](O)C[C@@]21C | inactive | inactive | inactive |
| C=CC(=O)Nc1cccc(Oc2nc(Nc3ccc(N4CCN(C)CC4)cc3OC)ncc2Cl)c1 | 0.0385 µM (active) | 0.0485 µM (active) | inactive |
| CCCn1c(=O)c2[nH]c(C34CC5CC3C[C@@H](C5)C4)nc2n(CCC)c1=O | inactive | inactive | inactive |
| CC(=O)Oc1ccccc1C(=O)O | inactive | inactive | inactive |
| CCN(CC)CCn1c(=O)c(Cc2ccc(OC)cc2)nc2ccccc21 | inactive | inactive | inactive |
| COc1cccc2cc(-c3nc(C4CCC(C(=O)O)CC4)n4ncnc(N)c34)[nH]c12 (stereo not drawn) | 0.611 µM (active) | 1.72 µM (active) | 3.06 µM (active) |
| Cc1ccccc1C(C(=O)NC1CCCC1)N(C(=O)Cn1cnc2ccccc21)c1cccc(F)c1 (stereo not drawn) | inactive | inactive | inactive |
| CC[C@@H]1C(=O)OC[C@@H]1Cc1cncn1C | inactive | inactive | inactive |
| Nc1ccc(-c2ccc3ncc4ccc(=O)n(-c5cccc(C(F)(F)F)c5)c4c3c2)cn1 | 0.0027 µM (active) | 0.0054 µM (active) | 0.0054 µM (active) |
| C#CC(C)(CC)OC(=O)c1ccccc1C(=O)O (stereo not drawn) | inactive | inactive | inactive |
| C1Cc2[nH]nc(-c3nn[nH]n3)c2C1 | inactive | inactive | inactive |

| SMILES | Potency [1] | Potency [2] | Potency [3] |
| --- | --- | --- | --- |
| CC(C)(C)c1cc(C(C)(C)C)c(NC(=O)c2c[nH]c3ccccc3c2=O)cc1O | inactive | inactive | inactive |
| CC(C)(C)c1cc(C(=O)O)c(NC(=O)Nc2ccc3[nH]ncc3c2)s1 | inactive | inactive | inactive |
| c1ccc(C2(c3ccccc3)CC2C2=NCCN2)cc1 (stereo not drawn) | inactive | inactive | inactive |
| C[C@H](NC(=O)Cc1cc(F)cc(F)c1)C(=O)N[C@@H]1C(=O)N(C)c2ccccc2-c2ccccc21 | inactive | inactive | inactive |
| CCOC(=O)c1cccnc1 | inactive | inactive | inactive |
| NC(=NCCC[C@H](N)C(=O)O)N[N+](=O)[O-] | inactive | inactive | inactive |
| O=C(C=Cc1cccnc1)NCCCCC1CCN(C(=O)c2ccccc2)CC1 | 0.0611 µM (active) | 0.0385 µM (active) | 0.0385 µM (active) |
| Oc1c(I)cc(I)c2cccnc12 | inactive | inactive | inactive |
| Fc1ccc(Cl)cc1-c1nc(Nc2ccncc2)c2nccnc2n1 | inactive | inactive | inactive |
| CCC(=C(c1ccccc1)c1ccc(OCCN(C)C)cc1)c1ccccc1 | inactive | inactive | inactive |
| O=C(O)[C@H](Cc1c[nH]c2ccccc12)N1C(=O)c2ccccc2C1=O | inactive | inactive | inactive |
| COc1cc(Nc2ncc3c(n2)-c2ccc(Cl)cc2C(c2c(F)cccc2OC)=NC3)ccc1C(=O)O | inactive | inactive | inactive |
| COc1cc2ncnc(-n3nc(-c4ccccn4)nc3N)c2cc1OC | 19.3 µM (active) | 7.69 µM (active) | 2.43 µM (active) |
| Cn1c2cc(S(C)=O)sc2c2cnn(Cc3cccc(N)c3)c(=O)c21 (stereo not drawn) | inactive | inactive | inactive |
| NC(=O)CN1CC(O)CC1=O (stereo not drawn) | inactive | inactive | inactive |
| Cc1cccc(Nc2nc(N[C@@H]3CCCC[C@H]3N)ncc2C(N)=O)c1 | 4.85 µM (active) | inactive | inactive |
| O=C(O)[C@@H]1CCN1 | inactive | inactive | inactive |
| O=[N+]([O-])c1cccc(S(=O)(=O)NCCNS(=O)(=O)c2cccc([N+](=O)[O-])c2)c1 | inactive | inactive | inactive |
